Source: PubChem (several laboratories)
NSD2 inh = NSD2 (human) methyltransferase inhibition | O96028 | AID 743445 | actives 0.54% (n = 310,000) | NSD2 peptide methylation, AlphaScreen, 120 min | inhibition, % at 12.5 µM; in the data active means inhibition above about 50%
Vif imaging = HIV Vif inhibition | HEK293T cells, Vif self-association by quenched fluorescence, imaging, 24 h | actives 0.35% (n = 340,000) | AID 602346 | inhibition, % at 7.49 µM; in the data active means inhibition above about 50%, passing the limit was not always enough
DSG3 Ab inh = human desmoglein-3 autoantibody binding inhibition. DSG3-coupled beads, scFv-anti-DSG3-GFP binding, flow cytometry; stronger effect = lower value. binding (percent of control), % at 10 µM. actives 0.48% (n = 310,000). AID 588358;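 active means binding more than 3 SD below its plate's average and above zero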;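 further: hits lower antibody fragment binding to DSG3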
CaV13 FRET inh = Primary screen for inhibitors of IQ motif and Ca2+-dependent inactivation inhibitor domain binding in CACNA1D, Förster resonance energy transfer in living cells, …. HEK cells, CFP/YFP FRET ICDI-IQ, plate reader, 10 min; percent FRET-ratio fall versus neutral wells. inhibition, % at 12.3 µM. actives 0.098% (n = 340,000);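 active means mean replicate inhibition of at least 30% and at least 1% of replicates passing that level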;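 further: 0% = median of the neutral control wells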
ATG4B inh = ATG4B (human) cysteine protease inhibition; AID 504462; ATG4B cleavage of LC3-PLA2, NBD-HPC fluorescence, 1 h; Q9Y4P1; actives 0.51% (n = 340,000); inhibition, % at 8.33 µM; in the data active means inhibition above about 40%
Target sequence (Q9Y4P1 whole entry, looked up): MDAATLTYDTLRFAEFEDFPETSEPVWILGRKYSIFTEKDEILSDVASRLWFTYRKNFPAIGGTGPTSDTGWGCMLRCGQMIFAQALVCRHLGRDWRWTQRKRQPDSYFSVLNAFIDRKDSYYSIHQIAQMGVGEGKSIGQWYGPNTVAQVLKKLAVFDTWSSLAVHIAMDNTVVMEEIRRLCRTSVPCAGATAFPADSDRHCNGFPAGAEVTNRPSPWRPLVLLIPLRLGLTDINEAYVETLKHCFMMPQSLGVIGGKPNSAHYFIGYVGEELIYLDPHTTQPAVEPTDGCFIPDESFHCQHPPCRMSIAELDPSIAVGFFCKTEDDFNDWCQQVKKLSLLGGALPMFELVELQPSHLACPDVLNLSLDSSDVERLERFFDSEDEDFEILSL
N-glyco inh = N-linked glycosylation inhibition | actives 0.23% (n = 360,000) | D54 ERlucT glycosylation luciferase reporter, 24 h; percent of 100 nM tunicamycin response | reporter increase, % at 12.5 µM;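 active means mean luciferase reporter signal, scaled so untreated is 0 and the glycosylation-blocking control 100, at or above a set limit in every replicate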;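 further: luciferase carries N-glycosylation sites so blocking glycosylation raises the light; 0% = median of neutral control wells and 100% = median of 100 nM tunicamycin wells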
An asterisk follows results filed as active; x = not tested or not shown; + = active, no number; ! = not active in a repeat. An excerpt weighted towards active compounds, which were near 1.9% of everything screened.

SMILES	NSD2 inh	Vif imaging	DSG3 Ab inh	CaV13 FRET inh	ATG4B inh	N-glyco inh
NC(=O)c1c(NC(=O)C2COc3ccccc3O2)sc2c1CCN(Cc1ccccc1)C2 (stereo not drawn)	-3	110*	99	7	-7	1
Cn1cc([N+](=O)[O-])c(C(=O)NNC(=O)c2ccc([N+](=O)[O-])cc2Cl)n1	-1	23	93	-2	0	1
Cc1sc2ncnc(Sc3nnnn3-c3ccccc3)c2c1C	1	x	104	x	5	-4
CCCOc1ccc2ccccc2c1/C=N/n1c(C)nnc1-n1nc(C)cc1C	0	5	80	x	-5	27*
COC(=O)C[C@@H]1OC[C@H](CO)N1S(=O)(=O)c1ccc(C)cc1	x	x	x	-6	x	x
Cc1ccc(S(=O)(=O)CC(=O)Nc2nnc(C(C)C)s2)cc1	3	58*	99	-2	-4	0
CCC(/C=C1\Sc2ccc(OC)cc2N1CCO)=C\c1sc2ccc(OC)cc2[n+]1CCO	22	-5	-40*	-3	6	-9
CCCN1C(=O)C(O)(C/C(C)=N/O)c2ccccc21 (stereo not drawn)	-4	0	115	-5	-8	3
O=C(N/N=C/c1ccncc1)c1sc2ccccc2c1Cl	-5	1	-1.9*	-7	-5	1
COc1cc(CNC(C)(C)CO)cc(Br)c1OCc1ccccc1	-2	56*	94	-5	-5	2
S=C(NCC1CCCO1)N1CCN(Cc2ccccc2Cl)CC1 (stereo not drawn)	-2	-17	100	+	-7	3
O=C(N/N=C/c1ccc([N+](=O)[O-])cc1)c1cc(C2CC2)[nH]n1	0	9	108	x	-12	0
O=C(CSc1nc(-c2ccccc2)cc(=O)[nH]1)NCc1ccc2c(c1)OCO2	0	-7	68*	x	10	2
CN(C)c1ccc2nc3ccc(=O)cc-3sc2c1	13	x	101	-10	x	-8
COc1ccc(CNC(=O)c2cccc3c(-c4ccc(F)c(F)c4)coc23)cc1OC	-3	-39	x	x	x	2
CC(=O)c1c(C)[nH]c(C(=O)NCc2ccc(Cl)cc2)c1C	-2	x	87*	-5	x	-6
CC(C)(C)NCC(O)CON=C1c2ccccc2-c2ccccc21 (stereo not drawn)	26	-4	102	-17	-1	35*
C/C=C\C=C/C(=O)Nc1cccc(C2=NOC3(C2)C[C@@H](C(N)=O)N(C(=O)/C=C/C=C\C)C3)c1 (stereo partly drawn)	x	2	68*	x	-2	0
O=C(Nc1ccc(N2CCCC2)cc1)C(Cl)c1ccccc1 (stereo not drawn)	x	x	98	x	1	7
COc1cc(/C=N/NC(=O)c2cc(-c3cccn3C)n[nH]2)cc(OC)c1OC	7	12	95	-3	-12	68*
CC(=O)Nc1ccc(NC(=O)CN2C(=O)COc3ccc(S(=O)(=O)N4CCOCC4)cc32)cc1	-4	14	96	-2	7	3
CC(=O)c1ccc2c(c1)C1C=CCC1C(C(=O)O)N2 (stereo not drawn)	128*	-1	x	-4	27	-2
O=c1c2ccccc2n(Cc2ccccc2F)c(=O)n1Cc1ccccc1F	-3	1	x	-4	-4	-6
Cc1cc(NCCCN(C)C)n2c(nc3ccccc32)c1C#N	-1	3	109	-3	3	34*
COc1nc(NS(=O)(=O)c2ccc(C)cc2)nc(C)c1Cl	0	2	98	1	-1	0
SMILES	NSD2 inh	Vif imaging	DSG3 Ab inh	CaV13 FRET inh	ATG4B inh	N-glyco inh
O=C1/C(=C\c2ccc3ccccc3c2)CCCc2ccccc21	0	3	x	-9	18	4
O=CNC(n1cnc2c(N3CCOCC3)ncnc21)C(Cl)(Cl)Cl (stereo not drawn)	0	13	88	1	5	1
COCCN1C=C(C(=O)OC)C(c2ccc(Cl)cc2)C(C(=O)OC)=C1	-46	-3	106	+	-5	-3
CCOC(=O)CSc1nsc(SCC(=O)OCC)c1C#N	1	x	90	-5	-8	0
O=c1[nH]c(=S)[nH]c2nc(-c3cccs3)cc(C(F)(F)F)c12	-4	-6	71*	-4	7	0
CCCCn1c(SCC(=O)Nc2cc(C(F)(F)F)cc(C(F)(F)F)c2)nnc1C(CC)N(C)C (stereo not drawn)	0	-9	116	-5	3	28*
N#Cc1ccc(-c2ccc(F)cc2)nc1Oc1ccc(F)cc1	0	-2	82*	-6	6	-5
CCOC(=O)C1CCN(Cc2cn[nH]c2-c2ccc(C)cc2)CC1	0	1	x	-4	-14	0
COc1ccc(-[n+]2c(C)cc(/C=C3\Sc4ccccc4N3C)cc2C)cc1	-6	-2	139	34*	x	7
COc1cc(-c2cc3nc(NCCc4ccc(S(N)(=O)=O)cc4)ccn3n2)cc(OC)c1OC	0	1	x	-8	x	13
O=C1/C(=C/c2ccc(N3CCCC3)cc2)NC(=S)N1C1CC1	4	54*	201	x	-23	1
CC(C)N1CCN(C(=O)c2ccc(NC(=O)c3ccc(Br)o3)cc2)CC1	x	-12	68*	-6	-5	-2
O=C(Nc1ccc(N2CCN(C(=O)c3ccccc3)CC2)cc1)c1ccc(Br)o1	2	-20	107	x	-16	-7
O=C(Oc1cccc(C(=S)N2CCOCC2)c1)c1ccccc1	3	6	-24*	-7	-5	0
CN1CCN(C(c2ccc(Br)cc2)c2cc(Cl)c3cccnc3c2O)CC1 (stereo not drawn)	5	20	106	-8	12	37*
COc1cc(N)c2ncccc2c1SC	8	3	341	-5	x	3
Nc1nnc(Cc2ccc(Cl)cc2)s1	-1	-1	106	0	7	1
O=[N+]([O-])c1ccc(NN=Cc2ccccc2O)nc1	-1	8	91	-12	-4	-14
COc1ccc(NC(=O)CC(C)C)c([N+](=O)[O-])c1	0	15	103	-3	4	-2
Cc1cccc2cc(/C=C/C(=O)c3ccco3)c(Cl)nc12	16	-2	101	3	10	31*
COC(=O)C1SCC2C(=O)N(Cc3cccc(C)c3)CC(=O)N21 (stereo not drawn)	-2	128*	79	-4	8	-2
